Data reported in the supplement of paper PMC13380429.

Test system: Vero E6 infected with SARS-CoV-2
Assay: inhibition of SARS-CoV-2 cytopathic effect; higher = more antiviral protection, active = above 15
Details: 48 h

Measured: inhibition of SARS-CoV-2 cytopathic effect

CC(C)=CCC/C(C)=C/CC/C(C)=C/C=C/C(C)=C/C(=O)O [peretinoin]
inactive: 1 nM 0.75% | 8.33 nM 0.23% | 100 nM -1.49% | 833.33 nM 0.48% | 10000 nM 0.08%

NS(=O)(=O)c1cc2c(cc1Cl)NCNS2(=O)=O [hydrochlorothiazide]
inactive: 1 nM 3.33% | 8.33 nM 0.33% | 100 nM 0.49% | 833.33 nM 0.84% | 10000 nM -1.16%

CC1(C)NC(=O)N(c2ccc([N+](=O)[O-])c(C(F)(F)F)c2)C1=O [nilutamide]
inactive: 1 nM 3.3% | 8.33 nM 1.17% | 100 nM 0.03% | 833.33 nM -2.17% | 10000 nM 1.01%

C/C(=C\CNc1ncnc2[nH]cnc12)CO [zeatin]
inactive: 1 nM -3.72% | 8.33 nM -2.49% | 100 nM -0.97% | 833.33 nM 0.86% | 10000 nM -1.15%

CC(=O)N1CCN(CCOc2ccc(C3CCN(C4=Nn5c(nnc5C(F)(F)F)CC4)CC3)cc2)CC1
inactive: 1 nM 0.09% | 8.33 nM 1.43% | 100 nM 0.26% | 833.33 nM 1.65% | 10000 nM 1.88%

COc1ccccc1OCC(O)CNC(C)C (stereo not given) [moprolol]
inactive: 1 nM -0.33% | 8.33 nM -2.22% | 100 nM -0.82% | 833.33 nM -3.01% | 10000 nM -2.72%

O=C1NC(=O)/C(=C/c2ccc3nccc(-c4ccncc4)c3c2)S1
inactive: 1 nM -0.58% | 8.33 nM -1.8% | 100 nM 1.55% | 833.33 nM 2.78% | 10000 nM -1.1%

NCCCCCc1c[nH]cn1 [impentamine]
inactive: 1 nM -2.08% | 8.33 nM -1.69% | 100 nM -0.14% | 833.33 nM -0.52% | 10000 nM 0.02%

Cc1nc2ccccc2n1Cc1ccc(Cl)cc1 [chlormidazole]
inactive: 1 nM -3.42% | 8.33 nM -1.1% | 100 nM -6.27% | 833.33 nM -3.55% | 10000 nM -4.49%

c1cnc(SCc2cccnc2)nc1 [tasuldine]
inactive: 1 nM 1.94% | 8.33 nM 1.66% | 100 nM 0.38% | 833.33 nM 0.69% | 10000 nM 1.89%

COc1ccc(-c2coc3cc(O)cc(O)c3c2=O)cc1 [4-methylgenistein]
inactive: 1 nM -1.18% | 8.33 nM -0.05% | 100 nM 0.18% | 833.33 nM -1.7% | 10000 nM 2.29%

CC1=C(C(=O)O)N2C(=O)[C@@H](NC(=O)[C@H](N)c3ccc(O)cc3)[C@H]2SC1 [cefadroxil]
inactive: 1 nM 1.06% | 8.33 nM 1.53% | 100 nM 1.01% | 833.33 nM -2.49% | 10000 nM -1.18%

COc1ccc(C2CC(c3ccccc3)=NN2c2ccc(S(N)(=O)=O)cc2)cc1 (stereo not given)
inactive: 1 nM 0.58% | 8.33 nM 2.1% | 100 nM 1.18% | 833.33 nM -2.57% | 10000 nM 0.95%

CO[C@H]1C[C@H](O[C@H]2CC[C@@]3(C)[C@H](CC[C@@H]4[C@@H]3CC[C@]3(C)[C@@H](C5=CC(=O)OC5)[C@@H](OC(C)=O)C[C@]43O)C2)O[C@@H](C)[C@@H]1O [oleandrin]
inactive: 1 nM -3.22% | 8.33 nM -5.79% | 100 nM -12.1% | 833.33 nM -12.2% | 10000 nM -9.58%

C[C@@H](NC(=O)[C@@H](N)Cc1ccc(O)cc1)C(=O)NCC(=O)N(C)[C@@H](Cc1ccccc1)C(=O)N[C@H](CO)CC[S+](C)[O-] (stereo not given in full)
inactive: 1 nM -0.57% | 8.33 nM -1.1% | 100 nM -1.84% | 833.33 nM -0.24% | 10000 nM 0.65%

CC(C)(C)CC(C)(C)c1ccc(OCCOCC[N+](C)(C)Cc2ccccc2)cc1 [benzethonium]
inactive: 1 nM -8.35% | 8.33 nM -10.6% | 100 nM -12.9% | 833.33 nM -9.21% | 10000 nM -15.1%

O.O.O.O.O=C([O-])CC(O)(CC(=O)[O-])C(=O)[O-].[Li+].[Li+].[Li+] [lithium-citrate]
inactive: 1 nM 0.34% | 8.33 nM -0.51% | 100 nM -1.43% | 833.33 nM 1.38% | 10000 nM 1.33%

O=C1[O][SbH]23[O]C(=O)C([O]2)C2[O][SbH]4([O]C(=O)C([O]4)C1[O]3)[O]C2=O [antimonyl]
inactive: 1 nM 0.49% | 8.33 nM 0.38% | 100 nM -2.02% | 833.33 nM 0.19% | 10000 nM -10.4%
